FBW7 act: human FBW7 E3 ligase activation, primary screen. AID 1259310. AlphaScreen FBW7–phospho-cyclin E peptide binding, activator screen. normalized activity (activation), % at 26.1 µM. 650,000 compounds, 0.13% hits; in the data active = normalized activity above about 1.9%;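 note: purified mutant Fbw7 with reduced substrate affinity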
Target sequence (Q969H0 whole entry, looked up): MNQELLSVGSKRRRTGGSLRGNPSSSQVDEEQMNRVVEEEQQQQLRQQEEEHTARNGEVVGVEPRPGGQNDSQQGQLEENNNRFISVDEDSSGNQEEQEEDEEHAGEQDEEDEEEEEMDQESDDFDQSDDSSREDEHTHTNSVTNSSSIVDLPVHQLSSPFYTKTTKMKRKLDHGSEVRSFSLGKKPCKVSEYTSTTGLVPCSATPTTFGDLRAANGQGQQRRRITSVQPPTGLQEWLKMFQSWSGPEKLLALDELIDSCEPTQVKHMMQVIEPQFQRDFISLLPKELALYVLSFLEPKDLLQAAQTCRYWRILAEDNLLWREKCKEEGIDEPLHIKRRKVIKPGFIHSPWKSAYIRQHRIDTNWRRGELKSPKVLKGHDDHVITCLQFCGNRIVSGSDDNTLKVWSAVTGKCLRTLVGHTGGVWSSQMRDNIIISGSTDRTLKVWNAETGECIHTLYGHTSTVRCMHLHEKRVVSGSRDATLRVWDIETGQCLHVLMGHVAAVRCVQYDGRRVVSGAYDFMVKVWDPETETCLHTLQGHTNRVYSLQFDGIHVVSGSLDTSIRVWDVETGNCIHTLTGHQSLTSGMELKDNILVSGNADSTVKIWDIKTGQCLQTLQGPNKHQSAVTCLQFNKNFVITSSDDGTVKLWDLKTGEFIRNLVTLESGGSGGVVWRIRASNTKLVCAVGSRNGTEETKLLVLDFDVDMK
MITF primary: inhibitors of human MITF. 650,000 compounds, 0.91% hits. AID 1259374. O75030. inhibition, % at 2.6 µM. AlphaScreen MITF homodimerization, bead proximity signal; in the data active = inhibition above about 50%;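 note: 0% = vehicle wells with protein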
GPR151 activ: activators of human GPR151; 650,000 compounds, 1% hits; activation, % at 11.2 µM; PathHunter beta-arrestin GPR151 cells, luminescence; in the data active = activation above about 4.9%;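 note: 0% = median of compound wells and 100% = cells with positive control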
TEAD-YAP block: TEAD-YAP interaction inhibition; HEK-TIYL cells, TEAD-Gal4/YAP UAS-luciferase luminescence; inhibition, % at 9.12 µM; 640,000 compounds, 1.4% hits; AID 1259422; in the data active = inhibition above about 32%;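 note: 0% = median of test compound wells and 100% = reference inhibitor wells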
MITF inh conf: confirmation of human MITF inhibitors; inhibition, % at 2.6 µM; AID 1259372; shares compounds with MITF primary; AlphaScreen MITF homodimerization, biotin/His-MITF beads; 4,700 compounds, 16% hits;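 active = inhibition above a cutoff derived from the DMSO control wells, cut at about 28% in these data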;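 note: 0% = MITF dimer wells with DMSO only; inhibitors lower the bead chemiluminescence by keeping MITF from dimerizing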
AlphaScreen DR: counter-screen: compounds optically interfering with AlphaScreen. shares compounds with MITF primary. AlphaScreen optical interference counterscreen, cell-free. IC50, µM. 480 compounds, 6% hits; call rule not given here
AlphaScreen intf2: optically interferes with AlphaScreen signal; shares compounds with MITF primary; LysRS AlphaScreen counterscreen, signal interference, triplicate; inhibition, % at 2.6 µM; 4,700 compounds, 7.6% hits;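 active = inhibition above a cutoff derived from the DMSO control wells, cut at about 30% in these data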
Active calls of the source: *; · = not tested or not shown. In the library only some 3.5% were active in any assay of this set; here they are far more common.

SMILES | FBW7 act | MITF primary | GPR151 activ | TEAD-YAP block | MITF inh conf | AlphaScreen intf2 | others
NC(=O)COC(=O)c1oc2ccccc2c1COc1ccccc1 | 1 | 64* | -1 | 11 | 16 | 20
COc1ccc2c(c1)c1c(n2Cc2ccccc2)CCCC1 | 1 | 16 | 0 | 3 | · | ·
COc1cc(CN2CCN(Cc3ccc(OC)c(OC)c3OC)CC2)cc(OC)c1 | 0 | 70* | 0 | 13 | -11 | -5
O=C1CC(c2ccc(Cl)c(Cl)c2)c2cc3c(cc2N1)OCO3 (centres undefined) | 0 | -1 | 0 | 3 | · | ·
COc1cc(C)ccc1OCCOCCN1CCCC(C)C1 (centres undefined) | 0 | 63* | 1 | -1 | -11 | -7
CC(=O)Nc1cc(N2C(=O)C3C4C=CC(C4)C3C2=O)ccc1Cl (centres undefined) | 0 | -16 | 2 | -3 | · | ·
Cc1cccnc1NCc1ccc(O)c2ncccc12 | -1 | 64* | 1 | -4 | 52* | 91*
COCCNCCCCOc1ccc(OCc2ccccc2)cc1 | 0 | 66* | -1 | -28 | 11 | 15
COc1cc(CNc2cccc(C)c2)cc(OC)c1OC | 0 | 55* | 2 | 15 | -2 | 2
COc1ccc(S(=O)(=O)N2CCN(Cc3cc(OC)c(OC)c(OC)c3)CC2)cc1 | 0 | 56* | -2 | 1 | -1 | 9
CCn1c(-c2ccc(Br)cc2)c[nH]c1=S | 0 | -6 | 1 | 14 | · | ·
O=C(COc1ccccc1[N+](=O)[O-])Nc1ccccc1Cl | 0 | 18 | 0 | -49 | · | ·
COc1cc(CN2CCN(Cc3cccc4ccccc34)CC2)cc(OC)c1 | 0 | 74* | -1 | 9 | -11 | 4
O=C(Cc1ccc(O)cc1)N1CCc2c(nc(N3CCCC3)[nH]c2=O)C1 | 1 | -2 | 0 | -17 | · | ·
CCCC(=O)Nc1ccc(Cl)c(C(F)(F)F)c1 | 0 | 10 | 2 | 14 | · | ·
CCOc1ccc(-n2c(CSc3ncccn3)nnc2SC(C)C)cc1 | 0 | 2 | 1 | 0 | · | ·
COc1cc(OC)c(OC)cc1CN1CCN(Cc2cc(OC)c(OC)cc2Br)CC1 | 0 | 72* | -1 | 7 | 12 | 19
Cc1ccc(NC(=O)C(Cc2c[nH]c3ccccc23)NC(=O)OC(C)(C)C)cc1 (centres undefined) | 0 | 62* | 0 | 7 | 1 | 12
O=C(Nc1ccc(Br)cc1F)c1cc(S(=O)(=O)NCc2ccccc2Cl)ccc1F | 0 | -8 | -1 | -9 | · | ·
CN(C)CCCN(CCCN(C)C)Cc1ccc(C(F)(F)F)cc1 | 0 | 54* | 0 | -2 | -9 | 0
COc1ccc(CN2CCN(Cc3ccncc3)CC2)cc1 | 0 | 57* | -1 | 11 | -3 | 11
O=[N+]([O-])c1ccc(OCCCn2cncn2)cc1 | 0 | -2 | 3 | 11 | · | ·
N/C(=N\N=C\c1c2ccccc2cc2ccccc12)c1nonc1N | 0 | -1 | 0 | 4 | · | ·
O=C(NCc1cccc(Oc2ccc(F)cc2)c1)C1CCC1 | 0 | -3 | 1 | -5 | · | ·
CN(C)CCOCCOc1cccc2ccccc12 | 0 | 63* | 0 | 14 | -1 | -1
C=CCc1cc(Cl)ccc1OCCNCCO | 0 | 52* | -1 | 14 | 5 | -9
CCCCSc1nnc2c(n1)OC(c1ccc(OC(C)=O)cc1OC(C)=O)N(C(C)=O)c1ccccc1-2 (centres undefined) | 0 | 7 | 1 | -10 | · | ·
CCOC(=O)c1cccnc1SCC(=O)O | 0 | -5 | 0 | 0 | · | ·
c1ccc(Nc2nc(NC3CC3)c3ncn(-c4ccsc4)c3n2)nc1 | 0 | 3 | 3 | 11 | · | ·
COCCn1nnnc1CN1CCSCC1 | 1 | 56* | 2 | 14 | 7 | 11

Screening data deposited in PubChem by The Scripps Research Institute Molecular Screening Center.
